Reference: PubChem BioAssay AID1508601 (ICCB-Longwood Screening Facility, Harvard Medical School, 2020)
Hit rate of the full screen: of about 5,700 compounds, about 85 (1%) were called active. Cut-off read from the data, not from the text of the source: active = p53-positive nuclei above about 36% (passing the limit was not always enough); inactive = the rest. Many of the other results were omitted from the sample, so actives are more common in it than they were.

What was measured:
[1] = nuclear p53 accumulation, HPV+ cells – imaging, p53-positive nuclei imaging, 24 h, 48 h (AID 1508601); details: 24/48 h
[2] = target: Cellular tumor antigen p53 (Homo sapiens) (UniProt P04637); test: as above; details: 24/48 h, stronger effect = higher value
[3] = measured here: cell number at 24 h, Library stock concentration: 80 uM
[4] = measured here: cell number at 24 h, Library stock concentration: 400 uM
[5] = measured here: cell number at 24 h, Library stock concentration: 2 mM
[6] = measured here: cell number at 24 h, Library stock concentration: 3.33 mM
[7] = measured here: cell number at 24 h, Library stock concentration: 10 mM
[8] = measured here: cell number at 48 h, Library stock concentration: 80 uM
[9] = measured here: cell number at 48 h, Library stock concentration: 400 uM
[10] = measured here: cell number at 48 h, Library stock concentration: 2 mM
[11] = measured here: cell number at 48 h, Library stock concentration: 3.33 mM
[12] = measured here: cell number at 48 h, Library stock concentration: 10 mM
[13] = Library stock concentration: 80 uM
[14] = Library stock concentration: 400 uM
[15] = Library stock concentration: 2 mM
[16] = Library stock concentration: 3.33 mM
[17] = Library stock concentration: 10 mM
[18] = measured here: p53 positive nuclei at 24 h, Library stock concentration: 80 uM
[19] = measured here: p53 positive nuclei at 24 h, Library stock concentration: 400 uM
[20] = measured here: p53 positive nuclei at 24 h, Library stock concentration: 2 mM
[21] = measured here: p53 positive nuclei at 24 h, Library stock concentration: 3.33 mM
[22] = measured here: p53 positive nuclei at 24 h, Library stock concentration: 10 mM
[23] = measured here: cell number at 24 h, concentration not given here
[24] = measured here: cell number at 48 h, concentration not given here
[25] = measured here: p53 positive nuclei at 24 h, concentration not given here

Chain of Cellular tumor antigen p53 (Homo sapiens) (P04637 whole entry, looked up): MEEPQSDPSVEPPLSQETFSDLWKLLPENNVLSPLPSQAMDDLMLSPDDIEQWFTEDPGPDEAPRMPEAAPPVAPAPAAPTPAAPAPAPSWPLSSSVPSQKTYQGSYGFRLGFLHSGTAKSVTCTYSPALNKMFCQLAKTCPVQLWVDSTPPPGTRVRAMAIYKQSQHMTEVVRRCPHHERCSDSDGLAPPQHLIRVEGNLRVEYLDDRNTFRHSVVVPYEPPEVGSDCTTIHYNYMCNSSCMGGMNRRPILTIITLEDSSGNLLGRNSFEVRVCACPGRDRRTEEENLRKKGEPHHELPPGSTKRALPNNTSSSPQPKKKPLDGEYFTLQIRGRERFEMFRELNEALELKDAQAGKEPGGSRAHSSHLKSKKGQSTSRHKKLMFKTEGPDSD

O=C(Nc1ccc(-c2ccnc(Nc3ccc(N4CCOCC4)cc3)n2)cc1)C1CCCN1 (centres undefined)
nuclei count, normalised [1, 3]: 114% | nuclei count, normalised [1, 4]: 116% | nuclei count, normalised [1, 5]: 107% | nuclei count, normalised [1, 6]: 102% | nuclei count, normalised [1, 7]: 104% | nuclei count, normalised [1, 8]: 109% | nuclei count, normalised [1, 9]: 109% | nuclei count, normalised [1, 10]: 104% | nuclei count, normalised [1, 11]: 95.9% | nuclei count, normalised [1, 12]: 101% | p53-positive nuclei, normalised [2, 13]: 0.0592% (inactive) | p53-positive nuclei, normalised [2, 14]: -0.0399% (inactive) | p53-positive nuclei, normalised [2, 15]: -0.0329% (inactive) | p53-positive nuclei, normalised [2, 16]: -0.0902% (inactive) | p53-positive nuclei, normalised [2, 17]: 0.0109% (inactive) | p53-positive nuclei, normalised [2, 18]: 0.0145% | p53-positive nuclei, normalised [2, 19]: -0.114% | p53-positive nuclei, normalised [2, 20]: 0.0282% | p53-positive nuclei, normalised [2, 21]: -0.231% | p53-positive nuclei, normalised [2, 22]: -0.058%

Fc1cc(-c2ccnc(Nc3ccc(-n4cnc(N5CCOCC5)n4)cc3)n2)cc(N2CCOCC2)c1
nuclei count, normalised [1, 3]: 86.7% | nuclei count, normalised [1, 4]: 101% | nuclei count, normalised [1, 5]: 64.8% | nuclei count, normalised [1, 7]: 36.4% | nuclei count, normalised [1, 8]: 73% | nuclei count, normalised [1, 9]: 81% | nuclei count, normalised [1, 10]: 43.7% | nuclei count, normalised [1, 12]: 21.7% | p53-positive nuclei, normalised [2, 13]: 27.8% (inactive) | p53-positive nuclei, normalised [2, 14]: 13.6% (inactive) | p53-positive nuclei, normalised [2, 15]: 90.9% (active) | p53-positive nuclei, normalised [2, 17]: 38.1% (inactive) | p53-positive nuclei, normalised [2, 18]: 7.9% | p53-positive nuclei, normalised [2, 19]: 2.88% | p53-positive nuclei, normalised [2, 20]: 49.4% | p53-positive nuclei, normalised [2, 22]: 15.7%

CC(C)CC(NC(=O)CNC(=O)c1cc(Cl)ccc1Cl)B(O)O (centres undefined)
nuclei count, normalised [1, 6]: 50.2% | nuclei count, normalised [1, 11]: 43.3% | p53-positive nuclei, normalised [2, 16]: 98% (active) | p53-positive nuclei, normalised [2, 21]: 94%

CCCC(C)NC(=O)c1ccc(Cl)c(Cl)c1 (centres undefined)
nuclei count, normalised [1, 6]: 116% | nuclei count, normalised [1, 11]: 114% | p53-positive nuclei, normalised [2, 16]: -0.00479% (inactive) | p53-positive nuclei, normalised [2, 21]: -0.344%

CC(C)CC(NC(=O)CNC(=O)c1cc(Cl)ccc1Cl)B1OC(=O)CC(CC(=O)O)(C(=O)O)O1 (centres undefined)
nuclei count, normalised [1, 6]: 46.4% | nuclei count, normalised [1, 11]: 36.8% | p53-positive nuclei, normalised [2, 16]: 97.7% (active) | p53-positive nuclei, normalised [2, 21]: 101%

CNC(=O)C(c1ccccc1)N1CCc2cc(OC)c(OC)cc2C1CCc1ccc(C(F)(F)F)cc1 (centres undefined)
nuclei count, normalised [1, 6]: 107% | nuclei count, normalised [1, 11]: 104% | p53-positive nuclei, normalised [2, 16]: -0.362% (inactive) | p53-positive nuclei, normalised [2, 21]: -0.539%

Cc1occc1C(=O)Nc1ccccc1C(=O)N(C)Cc1ccccn1
nuclei count, normalised [1, 23]: 96.8% | nuclei count, normalised [1, 24]: 105% | p53-positive nuclei, normalised ([2]; concentration not given here): 0.23% (inactive) | p53-positive nuclei, normalised [2, 25]: 0.178%

O=C(c1ccccc1-c1nn[nH]n1)N1CCc2[nH]cnc2C1c1ccccn1 (centres undefined)
nuclei count, normalised [1, 23]: 101% | nuclei count, normalised [1, 24]: 107% | p53-positive nuclei, normalised ([2]; concentration not given here): -0.169% (inactive) | p53-positive nuclei, normalised [2, 25]: -0.0711%

O=C(OC[C@@H]1O[C@H]1c1ccccc1)Oc1ccc([N+](=O)[O-])cc1
nuclei count, normalised [1, 23]: 101% | nuclei count, normalised [1, 24]: 105% | p53-positive nuclei, normalised ([2]; concentration not given here): -0.0534% (inactive) | p53-positive nuclei, normalised [2, 25]: -0.0466%

COc1ccc(CC(NC(=O)C(C)NC(=O)CN2CCOCC2)C(=O)NC(Cc2ccccc2)C(=O)[C@]2(C)CO2)cc1 (some centres undefined)
nuclei count, normalised [1, 6]: 46% | nuclei count, normalised [1, 11]: 38.7% | p53-positive nuclei, normalised [2, 16]: 106% (active) | p53-positive nuclei, normalised [2, 21]: 126%

COc1ccc(CC(NC(=O)C(C)NC(=O)CN2CCOCC2)C(=O)NC(Cc2ccccc2)C(=O)[C@@]2(C)CO2)cc1 (some centres undefined)
nuclei count, normalised ([1]; measured here: cell number at 24 h, Library stock concentration: 46 uM): 107% | nuclei count, normalised ([1]; measured here: cell number at 24 h, Library stock concentration: 278 uM): 109% | nuclei count, normalised ([1]; measured here: cell number at 24 h, Library stock concentration: 1.67 mM): 57.1% | nuclei count, normalised [1, 7]: 52.6% | nuclei count, normalised ([1]; measured here: cell number at 48 h, Library stock concentration: 46 uM): 113% | nuclei count, normalised ([1]; measured here: cell number at 48 h, Library stock concentration: 278 uM): 113% | nuclei count, normalised ([1]; measured here: cell number at 48 h, Library stock concentration: 1.67 mM): 43.8% | nuclei count, normalised [1, 12]: 39.6% | p53-positive nuclei, normalised ([2]; Library stock concentration: 46 uM): -0.326% (inactive) | p53-positive nuclei, normalised ([2]; Library stock concentration: 278 uM): 0.734% (inactive) | p53-positive nuclei, normalised ([2]; Library stock concentration: 1.67 mM): 103% (active) | p53-positive nuclei, normalised [2, 17]: 102% (active) | p53-positive nuclei, normalised ([2]; measured here: p53 positive nuclei at 24 h, Library stock concentration: 46 uM): -0.151% | p53-positive nuclei, normalised ([2]; measured here: p53 positive nuclei at 24 h, Library stock concentration: 278 uM): 0.483% | p53-positive nuclei, normalised ([2]; measured here: p53 positive nuclei at 24 h, Library stock concentration: 1.67 mM): 146% | p53-positive nuclei, normalised [2, 22]: 144%
